Drawing on PubChem BioAssay (Tox21), this text covers Potency for 39 molecules.

Structures are written as SMILES. “And” between values parts separate entries of the source, which are not always exact repeats. Identical values can stand only once. Inconclusive results are not listed. Entries that show only a call come without a potency. Some compounds were tested as several samples or in several runs, with calls that do not always agree. The source made the active and inactive calls. The call rests on the fitted dose curve; in most records, active means well fitted activation curve with a large enough effect in the repeat runs; inconclusive means weak or mixed curves; inactive means flat fitted curve, though single readings scatter.
Potency means the concentration at half of the fitted maximal effect.

A short description of one assay: A CellTox Green Cytotoxicity Assay to monitor cytotoxicity in HEK293 cells - 32 hour (AID 1224881). Further: nearly all actives have a fitted effect of over 40% in size. Conditions: CellTox Green fluorescence; series mostly up to 76.8 µM. Summed up:
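Dead-cell fluorescence measured kinetically: asymmetric cyanine dye, HEK293, 600 cells/well, 5 h settle, 23 nL cpd/DMSO, 37 C, reads 0–40 h every 8 h.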
Regarding `CC1=CCC(C(C)(C)O)CC1` (stereo not drawn), the Potency entry is “inactive”.
For the molecule `Nc1ncn([C@@H]2O[C@H](CO)[C@@H](O)[C@H]2O)c(=O)n1`, the Potency result was “inactive”.
As to `CCOC(=O)C(C#N)=C(c1ccccc1)c1ccccc1`, the Potency result was “inactive”.
With `CCC(C)(O)CCCC(C)C` (stereo not drawn), the Potency result is “inactive”.
With `CCCCNS(=O)(=O)c1ccccc1`, the Potency entry was “inactive”.
As to `CC(C)CC(C)(O)C#CC(C)(O)CC(C)C` (stereo not drawn), the Potency result was “inactive”.
For `c1ccc2c(c1)c1cccc3ccc4cccc2c4c31`, the Potency result was “inactive”.
With `O=C(/C=C/c1ccccc1)OCc1ccccc1`, the Potency entry was “inactive”.
On the same count and under the same terms, under `CC(C)(C)NC(=O)[C@H]1CC[C@H]2[C@@H]3CC[C@H]4NC(=O)C=C[C@]4(C)[C@H]3CC[C@]12C` stands “inactive”; under `CCCc1c(OCCCCc2nn[nH]n2)ccc(C(C)=O)c1O`, “inactive”; under `CCCCCCCCCCCO`, “inactive”.
Same read-out and setting: under `COc1ccc(OC)c(C(O)CNC(=O)CN)c1` (stereo not drawn) stands “inactive”.
Consider `COC(=O)Nc1nc2ccc(S(=O)c3ccccc3)cc2[nH]1` (stereo not drawn), for which the Potency entry is “inactive”.
As to `Cc1ncc[nH]1`, the Potency entry is “inactive”.
Turning to `Cc1ccc(C(=O)c2cc(O)c(O)c([N+](=O)[O-])c2)cc1`, the Potency entry was “inactive”.
As for `CN1C(C(=O)Nc2ccccn2)=C(O)c2ccccc2S1(=O)=O`, the Potency entry was “inactive”.
Still for that read-out and setting: under `Cc1c(OCC(F)(F)F)ccnc1CS(=O)c1nc2ccccc2[nH]1` (stereo not drawn) stands “inactive”; under `Nc1ccc(Nc2ccccc2)cc1`, “inactive”.
With `COc1cc([C@@H]2c3cc4c(cc3[C@H](O)[C@H]3COC(=O)[C@H]23)OCO4)cc(OC)c1OC`, the Potency result is “inactive”.
For `CC(C)OC=O`, the Potency result was “inactive”.
In the case of `OC(CCl)CCl`, the Potency result was “inactive”.
With `CC(C)OB(OC(C)C)OC(C)C`, the Potency result was “inactive”.
As for `C[Si](C)(C)O[Si](C)(C)C`, the Potency entry is “inactive”.
Regarding `c1cc(-c2ccncc2)ccn1`, the Potency entry was “inactive”.
Take `NNc1ccc(C(=O)O)cc1`: the Potency entry is “inactive”.
For `O=C(OCc1ccccc1)c1ccccc1O`, the Potency entry was “inactive”.
For `NC=O`, the Potency result was “inactive”.
Take `Cc1cc2nc3c(=O)[nH]c(=O)nc-3n(C[C@H](O)[C@H](O)[C@H](O)CO)c2cc1C`: the Potency is 48.5 µM (active) and 45.5 µM (active) and 11.7 µM (active).
Regarding `Nc1ncnc2nc[nH]c12`, the Potency result was “inactive”.
On to `CC(CCC(=O)O)(c1ccc(O)cc1)c1ccc(O)cc1`, for which the Potency result is “inactive”.
Still for that read-out and setting: under `C=C(C)C1CC=C(C)CC1` (stereo not drawn) stands “inactive”.
Take `Cc1[nH]c(=O)c(C#N)cc1-c1ccncc1`: the Potency entry is “inactive”.
In the case of `O=C(c1ccccc1)c1ccc(O)cc1O`, the Potency entry was “inactive”.
With `CCCCCCCCCC(=O)OC`, the Potency result was “inactive”.
For the molecule `Cc1cccc(C(=O)O)c1`, the Potency entry was “inactive”.
Same read-out and setting: the same measure for `c1ccc(Nc2ccccc2)cc1`: 21.9 µM (active) and inactive.
As to `CCCC(=O)O`, the Potency entry was “inactive”.
On to `O=[N+]([O-])c1ccc2c(c1)Cc1ccccc1-2`, for which the Potency result is “inactive”.
In the case of `OCCO`, the Potency result was “inactive”.

A further assay is described as follows: A CellTox Green Cytotoxicity Assay to monitor cytotoxicity in HepG2 cells - 0 hour (AID 1224882). Further: nearly all actives have a fitted effect of over 35% in size. As to conditions: CellTox Green fluorescence; series mostly up to 76.8 µM. Summed up: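 First, HepG2 cells (600/well) mixed with reagent were plated; second, after 5 h at 37 C they received compounds via pintool; third, fluorescence was measured at 0 h through 40 h at 8 h intervals.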
With `CC1=CCC(C(C)(C)O)CC1` (stereo not drawn), the Potency result was “inactive”.
For the molecule `Nc1ncn([C@@H]2O[C@H](CO)[C@@H](O)[C@H]2O)c(=O)n1`, the Potency result is “inactive”.
Still for that read-out and setting: under `CCOC(=O)C(C#N)=C(c1ccccc1)c1ccccc1` stands “inactive”.
With `CCC(C)(O)CCCC(C)C` (stereo not drawn), the Potency result is “inactive”.
Still for that read-out and setting: under `CCCCNS(=O)(=O)c1ccccc1` stands “inactive”; under `CC(C)CC(C)(O)C#CC(C)(O)CC(C)C` (stereo not drawn), “inactive”.
As to `c1ccc2c(c1)c1cccc3ccc4cccc2c4c31`, the Potency entry was “inactive”.
In the case of `O=C(/C=C/c1ccccc1)OCc1ccccc1`, the Potency entry is “inactive”.
`CC(C)(C)NC(=O)[C@H]1CC[C@H]2[C@@H]3CC[C@H]4NC(=O)C=C[C@]4(C)[C@H]3CC[C@]12C`: the Potency entry is “inactive”.
The same measure, in the same setting: under `CCCc1c(OCCCCc2nn[nH]n2)ccc(C(C)=O)c1O` stands “inactive”; under `CCCCCCCCCCCO`, “inactive”; under `COc1ccc(OC)c(C(O)CNC(=O)CN)c1` (stereo not drawn), “inactive”.
Take `COC(=O)Nc1nc2ccc(S(=O)c3ccccc3)cc2[nH]1` (stereo not drawn): the Potency result was “inactive”.
Consider `Cc1ncc[nH]1`, for which the Potency result was “inactive”.
`Cc1ccc(C(=O)c2cc(O)c(O)c([N+](=O)[O-])c2)cc1`: the Potency entry was “inactive”.
Turning to `CN1C(C(=O)Nc2ccccn2)=C(O)c2ccccc2S1(=O)=O`, the Potency entry is “inactive”.
On the same count and under the same terms, under `Cc1c(OCC(F)(F)F)ccnc1CS(=O)c1nc2ccccc2[nH]1` (stereo not drawn) stands “inactive”; under `Nc1ccc(Nc2ccccc2)cc1`, “inactive”; under `COc1cc([C@@H]2c3cc4c(cc3[C@H](O)[C@H]3COC(=O)[C@H]23)OCO4)cc(OC)c1OC`, “inactive”.
As to `CC(C)OC=O`, the Potency result was “inactive”.
As to `OC(CCl)CCl`, the Potency entry was “inactive”.
The same measure, in the same setting: the same measure for `CC(C)OB(OC(C)C)OC(C)C`: “inactive”; for `C[Si](C)(C)O[Si](C)(C)C`: “inactive”.
For `c1cc(-c2ccncc2)ccn1`, the Potency entry was “inactive”.
As to `NNc1ccc(C(=O)O)cc1`, the Potency result was “inactive”.
The same measure, in the same setting: the same measure for `O=C(OCc1ccccc1)c1ccccc1O`: “inactive”.
Still for that read-out and setting: under `NC=O` stands “inactive”; under `Cc1cc2nc3c(=O)[nH]c(=O)nc-3n(C[C@H](O)[C@H](O)[C@H](O)CO)c2cc1C`, 43.2 µM (active) and 40.5 µM (active) and 11.7 µM (active).
In the case of `Nc1ncnc2nc[nH]c12`, the Potency result is “inactive”.
As to `CC(CCC(=O)O)(c1ccc(O)cc1)c1ccc(O)cc1`, the Potency entry was “inactive”.
The same measure, in the same setting: the same measure for `C=C(C)C1CC=C(C)CC1` (stereo not drawn): “inactive”; for `Cc1[nH]c(=O)c(C#N)cc1-c1ccncc1`: “inactive”; for `O=C(c1ccccc1)c1ccc(O)cc1O`: “inactive”.
In the case of `CCCCCCCCCC(=O)OC`, the Potency result is “inactive”.
In the case of `Cc1cccc(C(=O)O)c1`, the Potency result was “inactive”.
Turning to `c1ccc(Nc2ccccc2)cc1`, the Potency result was “inactive”.
Consider `CCCC(=O)O`, for which the Potency entry is “inactive”.
As to `O=[N+]([O-])c1ccc2c(c1)Cc1ccccc1-2`, the Potency entry was “inactive”.
Turning to `OCCO`, the Potency entry is “inactive”.
